Inconclusive results are not listed. Entries that show only a call come without a potency. More than one record can exist for a structure, and the calls need not agree. Active and inactive are the calls of the source. The call rests on the fitted dose curve; in most records, active means well fitted inhibition curve with a large enough effect in the signal ratio in the repeat runs (not every such curve was filed as active); inconclusive means weak or mixed curves, or effect the other way; inactive means no such curve, though single readings can be large or run the other way; the % refers to the signal ratio.
Potency means the concentration at half of the fitted maximal effect.

Chain of Estrogen receptor beta (Homo sapiens) (Q92731 whole entry, looked up): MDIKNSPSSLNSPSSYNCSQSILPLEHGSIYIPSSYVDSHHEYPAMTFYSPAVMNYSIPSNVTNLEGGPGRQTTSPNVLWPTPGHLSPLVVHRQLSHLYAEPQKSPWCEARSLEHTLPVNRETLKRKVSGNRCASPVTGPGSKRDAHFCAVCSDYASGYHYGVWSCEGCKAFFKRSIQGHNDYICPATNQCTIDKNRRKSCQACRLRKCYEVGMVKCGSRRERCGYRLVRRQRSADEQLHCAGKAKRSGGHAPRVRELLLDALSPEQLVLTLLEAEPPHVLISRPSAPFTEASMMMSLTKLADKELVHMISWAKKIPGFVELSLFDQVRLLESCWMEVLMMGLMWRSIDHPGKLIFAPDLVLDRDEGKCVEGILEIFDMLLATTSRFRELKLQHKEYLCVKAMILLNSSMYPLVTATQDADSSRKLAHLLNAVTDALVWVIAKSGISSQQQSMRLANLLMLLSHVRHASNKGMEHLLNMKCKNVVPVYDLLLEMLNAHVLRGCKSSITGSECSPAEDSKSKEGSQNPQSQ

This test concerns the target Estrogen receptor beta (Homo sapiens) (UniProt Q92731). Kind of test: qHTS assay to identify small molecule antagonists of the estrogen receptor beta (ER-beta) signaling pathway (AID 1259378). The following applies: ER-beta-UAS-bla HEK293T, beta-lactamase FRET ratio, 16 h; series mostly up to 92.4 µM. An excerpt:
National Center for Advancing Translational Sciences [NCATS]
NIH Chemical Genomics Center [NCGC]
U.S. Environmental Protection Agency [EPA]
National Institutes of Environmental Health Sciences [NIEHS]
National Toxicology Program [NTP]
U.S. Food and Drug Administration [FDA]
Estrogen receptor (ER), a nuclear hormone receptor, plays an important role in development, metabolic homeostasis and reproduction. Two subtypes of ER, ER-alpha and ER-beta, have similar expression patterns with some uniqueness in both types. Endocrine disrupting chemicals (EDCs) and their interactions with steroid hormone receptors like ER causes disruption of normal endocrine function. To identify the compounds that inhibit ER signaling, an ER-beta-UAS-bla GripTite cell line (Life Technologies, Madison, WI, USA) containing a beta-lactamase reporter gene under the control of an UAS response element was used to screen Tox21 10K compound library.
Tox21 Assay Protocol Summary:
ER-beta-UAS-bla HEK293T cells were dispensed at 2,000 cells/4 uL of assay medium containing 2% charcoal stripped FBS per well into black wall/clear-bottom 1536-well plates using a Multidrop Combi (ThermoFisher Scientific, Waltham, MA) dispenser. After the assay plates were incubated at a 37C and 5% CO2 for 6 hr, 23 nL of compounds dissolved in DMSO, positive controls or DMSO only was transferred to the assay plate by a Pintool station (Kalypsys, San Diego, CA), followed by addition of 1 uL (1nM as final concentration) of 17-beta-estradiol (E2) in assay medium using a BioRAPTR FRD (Flying Reagent Dispenser, Aurora Discovery, San Diego, CA). The plates were incubated at 37C and 5% CO2 for 16 hr. Then 1 uL of LiveBLAzerTM B/G FRET substrate was added using a Flying Reagent Dispenser, the plates were incubated at room temperature for 2 hours, and fluorescence intensity was measured by an Envision plate reader (PerkinElmer, Shelton, CT).
As for `CC(C)(C)c1cc(Cc2cc(C(C)(C)C)c(O)c(C(C)(C)C)c2)cc(C(C)(C)C)c1O`, the Potency result is “inactive”.

For `Cc1ccc([N+](=O)[O-])cc1S(=O)(=O)O`, the Potency result was “inactive”.

On to `Nc1nc(N)nc(-c2ccccc2)n1`, for which the Potency result was “inactive”.

`C=CC(C)CCCC(C)(C)O` (stereo not given): the Potency result is “inactive”.

With `CC(=O)OCc1ccccc1`, the Potency result is “inactive”.

In the case of `CCOCCOCCOCCO`, the Potency result is “inactive”.

`CC(=O)Oc1ccc(C)cc1`: the Potency result was “inactive”.

As to `CC(C)CC(C)O` (stereo not given), the Potency result was “inactive”.

As to `C[C@]12CCC(=O)C=C1CC[C@@H]1[C@@H]2[C@@H](O)C[C@@]2(C)[C@H]1CC[C@]2(O)C(=O)CO`, the Potency entry was “inactive”.

As for `CC(C)CC(=O)CC(C)CC(C)C` (stereo not given), the Potency entry is “inactive”.

In the case of `CC(C)OP(=O)(CP(=O)(OC(C)C)OC(C)C)OC(C)C`, the Potency entry was “inactive”.

As to `NCCN1CCNCC1`, the Potency result was “inactive”.

Regarding `O=c1[nH]cnc2[nH]ncc12`, the Potency is 22.2 µM (active) and inactive.

Turning to `COCCOC(=O)c1ccccc1C(=O)OCCOC`, the Potency result was “inactive”.

`CCCCCCCCCCCC(=O)OC`: the Potency result is “inactive”.

Regarding `CN/C(=C\[N+](=O)[O-])NCCSCc1csc(CN(C)C)n1`, the Potency result was “inactive”.

`CCCCCCCO`: the Potency result was “inactive”.

Turning to `O=C(O)Cn1c(=O)n(Cc2ccc(Br)cc2F)c(=O)c2ccc(Cl)cc21`, the Potency result is “inactive”.

For the compound `CC(=O)c1ccc(O)cc1`, the Potency result is “inactive”.

As to `CCCCCCCCCCCCCCCCO`, the Potency entry is “inactive”.

With `CNC(=S)N(C)C`, the Potency result was “inactive”.

`Nc1ccc(Cl)c(N)c1`: the Potency entry was “inactive”.

Turning to `COc1ccccc1OCC(O)CO` (stereo not given), the Potency result was “inactive”.

`CN(C)CCOC(=O)COc1ccc(Cl)cc1`: the Potency result is “inactive”.

Regarding `c1ccc2c(c1)Cc1ccccc1-2`, the Potency entry is “inactive”.

Turning to `CSc1ccc(Cl)cc1`, the Potency entry was “inactive”.

Turning to `CCCCCCCCCCCCCCCC(=O)OC(C)C`, the Potency result was “inactive”.

For the compound `O=C1C(c2[nH]c3ccccc3c2O)=Nc2ccccc21`, the Potency entry was “inactive”.

In the case of `O=C(O)c1ccc(S(=O)(=O)N(Cl)Cl)cc1`, the Potency result is “inactive”.

In the case of `Brc1ccc(Br)c(Br)c1`, the Potency entry is “inactive”.

`CC(C)(C#N)c1cc(Cn2cncn2)cc(C(C)(C)C#N)c1`: the Potency entry is “inactive”.

As to `OCc1cccc(Oc2ccccc2)c1`, the Potency result was “inactive”.

Turning to `CC(=O)CC(C)(C)O`, the Potency result is “inactive”.

For the compound `O=[N+]([O-])c1ccc2nc[nH]c2c1`, the Potency entry was “inactive”.

`C=Cc1ccc(C)cc1`: the Potency result is “inactive”.

As to `O=C1CCCC1`, the Potency entry was “inactive”.

With `C=C(C)C(=O)OCC(C)C`, the Potency result was “inactive”.

Regarding `CCOC(=O)n1ccn(C)c1=S`, the Potency entry was “inactive”.

For `CC(=O)OCc1ccco1`, the Potency entry is “inactive”.

For `CN(C)c1ccc(O)c2c1C[C@H]1C[C@H]3[C@H](N(C)C)C(=O)C(C(N)=O)=C(O)[C@@]3(O)C(=O)C1=C2O`, the Potency entry was “inactive”.

The values are drawn from PubChem BioAssay (Tox21).
